Bioassay records (PubChem BioAssay)
This is a sample that favours compounds with a hit; in the whole collection about 12% have one here.
WT yeast gro inh – growth inhibition of WT yeast, mitochondrial fusion screen | mitochondrial fusion phenotypic screen, WT strain | inhibition, % at 10 µM | hit rate 2.1% among 190,000; in the data active means inhibition above about 58%; tested in S. cerevisiae
Insulin prom inh – TRM-6 insulin promoter activity inhibition. TRM-6 cells (human fetal islet line), insulin promoter-eGFP reporter, imaging; reporter expression induced with tamoxifen. inhibition, % at 2 µM. hit rate 0.9% among 130,000;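 active means inhibition above the mean plus 3 SD, with well images judged a real hit on visual review, cut at about 60% in these data, passing the limit was not always enough; inconclusive means inhibition over the cutoff but images rejected on review; inactive means inhibition not above the cutoff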
Ins promoter up – MIN6 insulin promoter up-regulation | z-score at 5 µM | hit rate 0.3% among 190,000 | MIN6 insulin promoter-GFP reporter, high-content imaging; stronger effect = higher value | AID 1625;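 active means z-score above 3 at 5 µM with at least 500 cells counted in the well; inconclusive means wells under 500 cells, flagged as cytotoxic or low count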
KCC2 mod – KCC2 (human) Cl- transport modulation; AID 1456; hit rate 2.2% among 190,000; B-score of Tl+ flux slope (higher = more flux/activation; lower = inhibition) at 10 µM; KCC2 cells, thallium flux FluoZin-2 fluorescence;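 active means thallium flux slope and its plate-corrected score both differing from the plate sample mean at a set confidence after two filtering rounds, in either direction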;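 further: slope of fluorescence scaled to starting intensity during 10 to 20 s after thallium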
Target sequence (Q9H2X9 whole entry, looked up): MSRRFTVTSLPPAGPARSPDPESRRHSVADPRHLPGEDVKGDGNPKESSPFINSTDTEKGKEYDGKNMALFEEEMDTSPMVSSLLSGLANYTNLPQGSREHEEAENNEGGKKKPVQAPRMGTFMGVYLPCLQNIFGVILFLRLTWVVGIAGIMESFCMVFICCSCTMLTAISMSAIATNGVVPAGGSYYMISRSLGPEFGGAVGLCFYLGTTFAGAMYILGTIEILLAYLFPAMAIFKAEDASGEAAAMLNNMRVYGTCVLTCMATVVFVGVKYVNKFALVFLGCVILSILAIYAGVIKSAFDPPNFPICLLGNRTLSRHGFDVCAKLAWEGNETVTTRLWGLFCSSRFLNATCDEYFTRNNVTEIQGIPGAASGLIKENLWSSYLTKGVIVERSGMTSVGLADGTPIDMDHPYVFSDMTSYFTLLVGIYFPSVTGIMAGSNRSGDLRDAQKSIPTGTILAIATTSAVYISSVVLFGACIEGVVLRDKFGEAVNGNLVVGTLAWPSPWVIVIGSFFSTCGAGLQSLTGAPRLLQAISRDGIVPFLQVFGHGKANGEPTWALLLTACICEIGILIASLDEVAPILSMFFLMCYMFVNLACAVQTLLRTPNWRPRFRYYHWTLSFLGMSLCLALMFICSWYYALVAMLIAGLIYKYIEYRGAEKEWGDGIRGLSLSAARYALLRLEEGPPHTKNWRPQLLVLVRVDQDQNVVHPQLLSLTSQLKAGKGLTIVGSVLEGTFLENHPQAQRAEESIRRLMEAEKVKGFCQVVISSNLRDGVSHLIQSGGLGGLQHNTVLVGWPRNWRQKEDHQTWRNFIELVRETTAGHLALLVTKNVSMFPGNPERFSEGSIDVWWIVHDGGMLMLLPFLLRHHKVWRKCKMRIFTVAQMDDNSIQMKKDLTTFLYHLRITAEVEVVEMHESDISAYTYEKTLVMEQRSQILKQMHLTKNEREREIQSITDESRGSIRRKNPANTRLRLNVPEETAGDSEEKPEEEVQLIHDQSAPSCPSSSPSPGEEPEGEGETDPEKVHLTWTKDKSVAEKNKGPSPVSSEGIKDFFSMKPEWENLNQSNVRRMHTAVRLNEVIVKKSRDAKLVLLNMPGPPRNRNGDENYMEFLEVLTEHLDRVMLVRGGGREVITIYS
ROMK mod – modulators of human ROMK potassium channel | Tet-inducible ROMK, thallium flux fluorescence; actives lie on both sides | P48048 | B-score at 10 µM | hit rate 2% among 130,000;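 active means signal ratio slope over the read window, or its plate-corrected B-score, at least 3 SD from the plate mean, either direction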;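 further: B-score of the F/F0 ratio slope over 7 to 12 s after thallium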
Lmaj promast – Leishmania major promastigote growth inhibition; Leishmania major promastigotes, resazurin fluorescence viability; inhibition, % at 10 µM; hit rate 9% among 200,000; AID 1063; in the data active means inhibition above about 50%;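 further: promastigotes grown with compound for 44 hours at 28 °C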
ROMK hit retest – retested hit modulating human ROMK potassium channel. shares compounds with ROMK mod. ROMK thallium flux, fluorescence ratio; stronger effect = lower value. normalized thallium flux (F/F0 slope) at 10 µM. hit rate 54% among 3,000;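 active means Flux at 10 µM at least 3 SD below or above vehicle control mean in one or both replicates; inconclusive means no clear call, values can overlap the other calls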
The depositor's hits bear a star; ? = inconclusive; / = no result given.

SMILES | WT yeast gro inh | Insulin prom inh | Ins promoter up | KCC2 mod | ROMK mod | Lmaj promast | ROMK hit retest
O=C(O)c1ccc(-c2nc(-c3ccc(Cl)c(Cl)c3)cs2)cc1 | 74.8* | -107.1 | -0.34 | -2.35 | 3.07* | -5.5 | 0.0822
COC(=O)N/N=C/c1ccc(OC(=O)c2ccco2)c(OC)c1 | / | / | -0.24 | 0.0143 | 4.62* | / | 0.0735
CCN(CC)C(NC(=O)Cc1ccccc1)C(Cl)(Cl)Cl (stereo not given) | -4.0 | 6.5 | 0.05 | / | / | -4.1 | /
CCOc1ccc(C(=O)Nc2ccc3c(c2)OCCO3)cc1[N+](=O)[O-] | -2.3 | 0.0 | / | 1.12 | -3.33* | -1.5 | 0.0803
O=C(Cn1nnc(-c2ccccc2)n1)N/N=C/c1ccco1 | -1.9 | / | -1.77 | 1.39 | -11.7* | -7.8 | 0.0724
Cc1ccccc1NC(=O)c1cc2c(C)nc3ccccc3c2o1 | 13.7 | -100.0 | 0.21 | 0.151 | -0.199 | 30.5 | /
COc1cc(C2c3c([nH]c(=O)[nH]c3=O)Nc3ccc4ccccc4c32)ccc1O (stereo not given) | 0.0 | 36.4 | -0.26 | -0.0229 | 0.0368 | 4.5 | /
O=C(Nc1ccc(Br)cc1)c1csc(-c2ccncc2)n1 | 21.8 | / | -0.48 | -1 | 0.236 | 9.5 | /
C/C(=N\NC(=O)COc1ccc(C)cc1[N+](=O)[O-])c1cccs1 | -2.8 | 9.1 | 0.52 | -1.22 | -2.6* | -2.5 | 0.081
CCNC(=O)CC1C(=O)N(C)C(=S)N1NC(=O)c1ccc(Cl)cc1 (stereo not given) | 0.9 | -67.6 | -0.04 | 1.25 | / | -1.4 | 0.0762
COCCNC(=O)c1cc(-c2ccc3c(c2)OCO3)on1 | 8.2 | / | -1.15 | 0.276 | / | -1.0 | 0.0811
COc1ccc2[nH]c(=O)c(CN(CC3CCCO3)C(=O)Nc3ccc(F)cc3)cc2c1 (stereo not given) | 2.3 | -24.7 | 1.75 | -1.24 | / | 18.4 | 0.0613*
CCN(CC)CCNC(=O)c1ccc(NC(=O)COc2ccccc2F)cc1 | -5.5 | / | 0.77 | / | 1.85* | -4.9 | 0.0786
O=C(CSc1ccc(-c2ccco2)nn1)NC1CCCC1 | -5.5 | -38.5 | -0.41 | -1.43 | / | 4.8 | 0.0809
CCN1CCCc2cc(CN(CCN3CCOCC3)C(=O)Nc3ccc(C)c(C)c3)ccc21 | 6.6 | 50.0 | -0.32 | -0.533 | -3.53* | 10.4 | 0.0558*
Cc1cccc2c1NC(=O)C21N2CCCC2C(C(=O)c2ccc3ccccc3c2)C12C(=O)Nc1ccccc12 (stereo not given) | / | / | -0.11 | -1.49 | / | / | /
Cc1ccc(-n2c(Cl)c(Cl)nc(Cl)c2=O)cc1 | 62.2 | -233.3 | ? | -1.67 | -4.72* | 17.4 | 0.0471*
Cc1cc(N2CCN(C(c3ccccc3)c3ccccc3)CC2)n2ncnc2n1 | 38.2 | 13.3 | 1.06 | / | 1.54* | -0.5 | ?
CCOC(=O)C1=NOC2C(=O)N(c3ccc(Cl)cc3Cl)C(=O)C12 (stereo not given) | -37.7 | ? | -0.87 | 0.649 | 0.0659 | -6.9 | /
CC(C)Cc1cc(C(=O)NCc2ccco2)no1 | 7.2 | / | 0.53 | -0.221 | / | -10.3 | /
COc1ccc(C[C@@H]2CN3C(=NC[C@@H]3Cc3ccc(O)cc3)N2C[C@H](C)NC(=O)CCC2CCCCC2)cc1 | / | / | 0.72 | -1.62 | / | / | /
COc1ccc(C(C#N)N2CCC(c3ccccc3)=N2)cc1OC (stereo not given) | 1.9 | / | -0.07 | -1.67 | 0.292 | -5.6 | /
CN(C)/C=N/c1ncc(C(=O)OC(C)(C)C)s1 | 3.7 | 0.0 | 0.02 | 0.148 | 0.0497 | -2.3 | /
O=c1c2ccccc2c(/C=N/c2nnc(Cc3ccccc3)s2)c(O)n1-c1ccc(Cl)cn1 | 7.1 | -6.2 | -0.07 | -2.54 | -4.34* | -8.4 | 0.06*
CSc1cccc(NCc2ccc([N+](=O)[O-])cc2)c1 | 17.5 | 38.9 | 0.23 | -0.00189 | -1.24 | 6.2 | /
SMILES | WT yeast gro inh | Insulin prom inh | Ins promoter up | KCC2 mod | ROMK mod | Lmaj promast | ROMK hit retest
CCCCn1cnc2c(c(-c3ccccc3)c(-c3ccccc3)n2Cc2ccco2)c1=N | / | / | -2.04 | -0.962 | / | / | 0.03*
Cc1ccc(NC2=NCC(=O)N2Cc2ccccc2)c(C)c1 | 11.4 | -92.3 | / | -2 | / | 4.7 | /
O=C(O)C1CCC(N2C(=O)C3CCCCC3C2=O)CC1 (stereo not given) | 2.0 | 21.9 | / | -0.434 | -0.0464 | 0.3 | /
COc1ccc(OC)c(-c2cc(C(=O)Nc3c(C)nn(Cc4ccc(Cl)cc4)c3C)no2)c1 | 46.4 | -30.0 | -1.05 | / | -2.59* | 51.7* | 0.0647*
Cc1ccc(S(=O)(=O)N2CCCN(c3nc4cc(C)ccc4cc3C#N)CC2)cc1 | 12.4 | -131.2 | -1.12 | 0.151 | / | 23.5 | 0.0741
O=C(c1ccc(Br)cc1)c1cc([N+](=O)[O-])ccc1N1CCOCC1 | -9.5 | / | 0.28 | -0.35 | 4.47* | 1.0 | 0.0961
OCCC1CN(Cc2cccc3c2OCO3)CCN1C1CCCCC1 (stereo not given) | 5.6 | / | 0.83 | -0.355 | 0.731 | 23.4 | /
CCn1c(Cc2cccn2C)nnc1SCC(=O)c1ccc(C)cc1 | -3.5 | 0.0 | -1.26 | 0.221 | 0.0101 | 0.1 | /
O=C(Nc1ccc2oc(=O)ccc2c1)c1cc([N+](=O)[O-])ccc1N1CCOCC1 | -14.2 | / | -0.02 | -0.632 | -7.29* | 1.8 | 0.0311*
Clc1cncc(Cl)c1N/N=C/c1ccccc1 | / | / | -0.02 | 0.55 | / | / | /
CC/C(=C\c1oc2cc3ccccc3cc2[n+]1CC)Nc1ccccc1 | 41.9 | / | -2.67 | / | / | 100.3* | 0.0549*
CC1CCC2C(=O)N(c3ccc(NC4CCCCC4)c([N+](=O)[O-])c3)C(=O)C2C1 (stereo not given) | 15.2 | 31.4 | -0.02 | 1.21 | -0.695 | -4.1 | /
C/C(=N\NC(=S)NCc1ccccc1)c1ccc(C#N)cc1 | 31.2 | / | -1.14 | -0.00205 | 0.0671 | 4.9 | /
O=C(Nc1ccc2c(c1)oc1ccccc12)c1cccnc1 | 18.4 | / | 1.18 | -1.92 | -1.35 | 11.5 | /
O=C1N=C(N2CCOCC2)S/C1=C/c1ccc(-c2ccccc2Cl)o1 | -0.2 | 23.1 | -0.14 | / | / | 1.0 | 0.0561*
COc1cccc(NS(=O)(=O)c2ccc(NC(C)=O)cc2)c1 | 6.0 | 22.2 | 0.07 | / | -2.14* | -7.6 | 0.0795
OC(CNCC1CCCO1)Cn1c2ccccc2c2ccccc21 (stereo not given) | -1.8 | / | -0.68 | 0.00866 | -4.13* | 25.1 | 0.061*
O=C1C2CC(O)CN2C(=O)N1c1ccccc1 (stereo not given) | -2.2 | 0.0 | / | -0.13 | -0.31 | -3.4 | /
COc1cc2ncnc(NCc3ccccc3C)c2cc1OC | 20.3 | 16.7 | -0.2 | -0.958 | / | 27.9 | ?
COc1ccc2[nH]c(=O)c(CN(C(=O)NC3CCCCC3)C3CCCC3)cc2c1 | 17.9 | 0.0 | / | / | -2.84* | 100.0* | 0.0724
CCN1CCN(C(c2cccs2)C(C)NC(=S)NC2CCCCC2)CC1 (stereo not given) | / | / | -0.04 | -0.0408 | -1.78 | / | /
COc1ccccc1CC(=O)NNS(=O)(=O)c1ccccc1[N+](=O)[O-] | -12.8 | 30.8 | 0.97 | 0.943 | / | -4.9 | /
Cc1c(Cl)cccc1NC(=O)CNC(=O)c1ccc(F)cc1 | 2.3 | 12.5 | 0.45 | 1.51 | / | -8.3 | ?
Cc1ccc(-c2nc3ncccn3c2Nc2ccc3c(c2)OCCO3)cc1 | -2.1 | -19.4 | -1.84 | 0.569 | -0.559 | -0.5 | /
CC1(C)N=C(N)N=C(N)N1c1ccc(OCCCOc2ccccc2)c(Cl)c1 | / | / | -1.24 | -3 | -3.11* | / | 0.06*
CC(C)COC(=O)n1ccc(C(=O)N2CCCCC2)n1 | -12.8 | / | -0.06 | -0.177 | 0.0418 | -4.8 | /
